TIM10 inh: inhibits growth of TIM10 yeast strain; S. cerevisiae TIM10 strain growth, BacTiter-Glo luminescence, 24 h; inhibition, % at 10 µM; 1.4% of 330,000 active;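 active means inhibition of 40% or more at the single tested concentration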;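 further: wild-type TIM10 isogenic control strain grown at permissive 25 °C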
SKKanGAS inh: SKKanGAS growth inhibition; inhibition, % at 7.5 µM; S. pyogenes SKKanGAS, kanamycin growth, BacTiter-Glo, 6 h; 1.3% of 300,000 active; AID 1662;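 active means mean replicate score, as percent of positive control median, at least 50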;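 further: strain carries kanamycin resistance gene driven by streptokinase promoter and grows in 40 µg/ml kanamycin; loss of luminescence reflects streptokinase promoter inhibition or plain growth inhibition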
tim10-1 inh: inhibits growth of tim10-1 mutant yeast; S. cerevisiae tim10-1 ts strain growth, BacTiter-Glo, 24 h; inhibition, % at 20 µM; 2.2% of 330,000 active; AID 463190;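 active means inhibition of at least 40%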;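 further: mutant grown at 25 °C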
PfHsp90 yeast 2: inhibits growth of yeast expressing Plasmodium falciparum Hsp90; AID 504621; S. cerevisiae expressing PfHsp90, BacTiter-Glo ATP, 48 h; yeast lacking PDR1 and PDR3 efflux regulators; inhibition, % at 9.4 µM; 0.32% of 310,000 active;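 active means every replicate shows inhibition above about 80%, whatever the replicate mean, limit read from the data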
tim23-1 inh: inhibits growth of tim23-1 mutant yeast. inhibition, % at 20 µM. 1.3% of 330,000 active. S. cerevisiae tim23-1 growth, BacTiter-Glo luminescence, 24 h;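 active means growth inhibition of the mutant yeast at or above 50%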;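 further: temperature-sensitive mutant grown at 25 °C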
EBI2 antag: EBI2 (human) antagonism; inhibition, % at 5 µM; EBI2 beta-arrestin recruitment, luminescence, 7a,25-OHC stimulated; 0.81% of 360,000 active; P32249; in the data active means inhibition above about 38%;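 further: enzyme fragment complementation signal reports receptor beta-arrestin coupling in cells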
Target sequence (P32249 whole entry, looked up, the tested form may be a part): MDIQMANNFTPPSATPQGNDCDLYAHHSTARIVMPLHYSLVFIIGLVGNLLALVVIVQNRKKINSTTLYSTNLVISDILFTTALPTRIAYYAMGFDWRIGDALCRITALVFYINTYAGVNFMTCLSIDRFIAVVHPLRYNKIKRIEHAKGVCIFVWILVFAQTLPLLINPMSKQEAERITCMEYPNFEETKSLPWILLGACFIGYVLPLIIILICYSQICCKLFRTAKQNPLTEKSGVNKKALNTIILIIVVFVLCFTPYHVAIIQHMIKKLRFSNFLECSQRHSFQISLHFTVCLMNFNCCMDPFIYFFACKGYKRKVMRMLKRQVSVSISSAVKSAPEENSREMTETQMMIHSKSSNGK
tim10-1 conf: tim10-1 yeast growth inhibition, confirmed; S. cerevisiae tim10-1 ts strain growth, BacTiter-Glo, 24 h; AID 463213; shares compounds with tim10-1 inh; inhibition, % at 20 µM; 56% of 7,400 active;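 active means inhibition of yeast growth at or above a set limit in either of two repeat tests at 20 µM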;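 further: tim10-1 mutant grown at permissive 25 °C to find synthetic lethal compounds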
tim10 confirm: TIM10 yeast growth inhibition, confirmed; shares compounds with TIM10 inh; 63% of 4,600 active; inhibition, % at 10 µM; S. cerevisiae tim10 strain growth, BacTiter-Glo luminescence, 24 h;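 active means inhibition of yeast growth at or above a set limit in either of two replicates at 10 µM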; further: this counterscreen used the strain with wild-type TIM10
tim23-1 conf: tim23-1 yeast growth inhibition, confirmed. shares compounds with tim23-1 inh. S. cerevisiae tim23-1 growth, BacTiter-Glo luminescence, 24 h. inhibition, % at 20 µM. 83% of 4,400 active;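 active means inhibition above about 39% in either of two replicate wells at 20 µM, limit read from the data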;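 further: temperature-sensitive tim23-1 mutant grown at 25 °C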
Large screens that a line does not name were inactive (follow-up assays come after a bar, where shown). Compounds with a hit are over-represented: about 4.7% of the library has one in this group of screens.

Cc1nn(Cc2ccc(Cl)cc2Cl)c(C)c1NC(=O)c1sc2ccccc2c1Cl	none
COC(=O)C(C#N)c1nc2ccccc2nc1N1CCN(Cc2ccc3c(c2)OCO3)CC1 (stereo not drawn)	none (no result: PfHsp90 yeast 2, EBI2 antag)
O=c1oc(-c2ccccc2Br)nc2ccccc12	tim10-1 inh 49, tim23-1 inh 59 | tim10-1 conf 40 | tim23-1 conf 71
CC(C)CC1Nc2ncnc(N3CCN(c4ccccc4)CC3)c2N(Cc2ccc(Br)cc2)C1=O (stereo not drawn)	none (no result: PfHsp90 yeast 2)
CC(C)(C)c1cc(C(=O)CCN2CCOCC2)cc(C(C)(C)C)c1O	TIM10 inh 76.3, tim10-1 inh 77.5, tim23-1 inh 73.7 | tim10-1 conf 76.1 | tim10 confirm 79.8 | tim23-1 conf 56.5
CCSc1ncc(/C=N/Nc2ccc(Cl)cc2)n1C	tim10-1 inh 46, tim23-1 inh 70 (no result: PfHsp90 yeast 2) | tim10-1 conf inactive | tim23-1 conf 63
COc1cc2cc(NC(C)=O)cc(NCc3ccccc3)c2cc1OC	none
CN(C)c1ccc(-c2c(-c3ccc4c(c3)OCO4)noc2-c2ccsc2)cn1	none
CCOC(=O)/C=C/C(=O)OCC(=O)Nc1ccc(Cl)cc1Cl	tim10-1 inh 47, tim23-1 inh 54 | tim10-1 conf 46 | tim23-1 conf 73
CCOc1cc(/C=C(\C#N)C(N)=O)ccc1OS(=O)(=O)c1ccccc1	tim10-1 inh 47.8, tim23-1 inh 56.7 | tim10-1 conf 37.8 | tim23-1 conf 58.1
O=C1C(N2CCOCC2)=C(n2nnc3ccccc32)C(=O)c2ccccc21	TIM10 inh 78.1, tim10-1 inh 63.8, tim23-1 inh 82.8 | tim10-1 conf 60.0 | tim10 confirm 68.7 | tim23-1 conf 88.8
O=c1cc(C(Cl)(Cl)Cl)oc2c1ccc1ccccc12	tim10-1 inh 44, tim23-1 inh 52 | tim10-1 conf inactive | tim23-1 conf 49
CCOC(=O)c1c(C)sc2c1N(C(=O)CCl)c1cc(Cl)ccc1S2	tim10-1 inh 43, tim23-1 inh 61 (no result: PfHsp90 yeast 2) | tim10-1 conf 43 | tim23-1 conf 50
CCN1CCN(c2ccc(NC(=O)CC3OC(=O)c4ccccc43)cc2C)CC1 (stereo not drawn)	none (no result: TIM10 inh, SKKanGAS inh, tim10-1 inh, PfHsp90 yeast 2, tim23-1 inh)
Nc1nccc(-c2cc(-c3ccc(Cl)cc3Cl)no2)n1	none
O=C1C(=O)N(C2CCCC2)C(=O)N1Cc1c(F)cccc1Cl	none
c1ccc(-c2cccc(-c3ccccn3)n2)nc1	tim10-1 inh 60, PfHsp90 yeast 2 146, tim23-1 inh 58 | tim10-1 conf 43 | tim23-1 conf 57
CCOc1ccccc1N1CCN(C(=O)Nc2ccc(Cl)c(Cl)c2)CC1	tim10-1 inh 48, tim23-1 inh 58 (no result: PfHsp90 yeast 2, EBI2 antag) | tim10-1 conf 37 | tim23-1 conf 50
NNC(=O)c1[nH]c2ccc(Cl)cc2c1-c1ccccc1	tim10-1 inh 50.7, tim23-1 inh 61.5 | tim10-1 conf 52.5 | tim23-1 conf 42.0
O=C(NC1CCCc2c1cnn2-c1ccc(F)cc1F)c1ccccc1N1CCOCC1 (stereo not drawn)	none
COc1cc(C(=O)NCC2CCCO2)ccc1OCc1ccc(Cl)cc1 (stereo not drawn)	none (no result: SKKanGAS inh)
CC(=O)Nc1ccc(CNc2nc3cc(-c4ccsc4)sc3c(=O)n2C)cc1	none (no result: TIM10 inh, SKKanGAS inh, tim10-1 inh, PfHsp90 yeast 2, tim23-1 inh)
CN(Cc1ccccc1)C(=O)c1ccc([N+](=O)[O-])o1	TIM10 inh 75, tim10-1 inh 68, tim23-1 inh 50 | tim10-1 conf 69 | tim10 confirm 72 | tim23-1 conf 64
Cc1ccnc(SCC(=O)Nc2c(C)n(C)n(-c3ccccc3)c2=O)n1	none
Cc1ccc(S(=O)(=O)N(C)c2ccc(C(=O)NCc3cccnc3)cc2)cc1	none
Oc1ccc(Oc2ccc3c(C(F)(F)F)cc(C(F)(F)F)nc3n2)cc1	TIM10 inh 43, tim10-1 inh 40, tim23-1 inh 56 | tim10-1 conf inactive | tim10 confirm inactive | tim23-1 conf 49

High-throughput results from PubChem BioAssay.
